The source of these data is PubChem BioAssay (NCATS).

Results filed as inconclusive are left out. Active and inactive are the calls of the source. Unless noted, calls come from the whole dose curve; as a rule, active = well fitted curve in the direction sought with a large enough effect; inconclusive = small, poorly fitted or top-dose-only effect, or another doubt; inactive = no such curve, though single readings can be large; an effect the other way counts as inactive or inconclusive.

The target of test [1] is Estrogen receptor (Homo sapiens) (UniProt P03372). The experiment in a line: qHTS assay for small molecule agonists of estrogen receptor alpha signaling (AID 588514; calls by dose curve;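 note: 0% = vehicle only and 100% = reference agonist; nearly all actives have a fitted effect of over 70% in size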). An outline of the steps:
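ER-alpha-UAS-bla GripTite HEK 293 cells in medium with 2% charcoal/dextran-treated FBS were treated with compound titrations at 37 C for 18 hrs; beta-lactamase reporter read by CCF4 fluorescence after 2 hrs at RT.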
Background: qHTS replaces the single test concentration by a dilution series.

Test [2] has as its target Glucocorticoid receptor (Homo sapiens) (UniProt P04150). Briefly: qHTS assay for small molecule antagonists of glucocorticoid receptor signaling (AID 588533; active = well fitted inhibition curve with a large enough effect in the signal ratio, with a control signal flat, not every such curve was filed as active; the % refers to the signal ratio;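 note: cells stimulated with 2 nM dexamethasone as agonist; % is set by controls: 0 for no effect and ±100 for the full control effect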). An outline of the steps: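 Antagonist-mode qHTS: compound titrations added to GRE-bla HeLa cells, then dexamethasone 2 nM final; 18 h, 37 C. CCF4 FRET fluorescence normalized to dexamethasone and DMSO; IC50 from Hill fit.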

The target of test [3] is Thyroid hormone receptor beta (Homo sapiens) (UniProt P10828). The experiment in a line: qHTS assay for small molecule agonists of thyroid hormone receptor beta signaling (AID 588545; calls by dose curve). An outline of the steps: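 Agonist activity was read as beta-lactamase CCF4 fluorescence (405 ex, 460/530 em), scaled between DMSO (0%) and 10 nM T3 (100%), then Hill-fitted for EC50 and efficacy. HEK 293 TR-UAS-bla cells in 2% charcoal/dextran FBS medium were exposed 18 h at 37 C.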

Test [4] can be described thus: qHTS assay for small molecule antagonists of retinoid X receptor alpha signaling (AID 588546; active = well fitted inhibition curve with a large enough effect in the signal ratio, with a control signal flat, not every such curve was filed as active; the % refers to the signal ratio;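 note: cells stimulated with 9-cis-retinoic acid as agonist; % is set by controls: 0 for no effect and ±100 for the full control effect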). As to conditions: HEK293T RXRa-UAS-bla, beta-lactamase ratio, antagonist mode; measured here: W530 green channel, cytotoxicity proxy. Put shortly:
(§1)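 Beta-lactamase reporter inhibition, read as CCF4 fluorescence ratio (ex 405, em 460/530 nm) after 2 h at RT. HEK293T UAS-bla cells, 2500/well, were stimulated with 9-cis-RA at 500 or 100 nM final alongside test compound for 18 h at 37 C.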

The target of test [5] is Retinoic acid receptor RXR-alpha (Homo sapiens) (UniProt P19793). Described as above. The settings on record: HEK293T RXRa-UAS-bla, beta-lactamase ratio, antagonist mode. Put shortly:
as §1

A short description of test [6]: qHTS assay for small molecule activators of the p53 signaling pathway (AID 651743; active = well fitted activation curve with a large enough effect in the signal ratio, not every such curve was filed as active; the % refers to the signal ratio; note: series mostly up to about 92 µM; % of control where 0% means no effect). As to conditions: HCT-116 p53RE-bla, beta-lactamase FRET ratio, 16 h; activation: stronger effect = higher value. Put shortly:
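p53RE-bla HCT-116 cells with a stably integrated beta-lactamase reporter under p53 response elements were plated, rested 5 hours at 37 C/5% CO2, then exposed to compounds in DMSO for 16 hours at 37 C. LiveBLAzer B/G FRET substrate was read after 2 hours at room temperature.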

A short description of test [7]: qHTS assay for small molecule activators of the nuclear factor-kappa B (NF-kB) signaling pathway (AID 651749; active = well fitted activation curve with a large enough effect in the signal ratio; the % refers to the signal ratio; note: series mostly up to about 77 µM; % of control where 0% means no effect). As to conditions: NF-kB-bla ME-180 cells, beta-lactamase FRET ratio, 16 h; activation: stronger effect = higher value. An outline of the steps:
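ME-180 cells stably carrying a beta-lactamase reporter under an NF-kB response element were exposed to compound or DMSO vehicle for 16 hr at 37C, 5% CO2. Pathway activation was read by FRET, since reporter expression disrupts FRET.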

Test [8] can be described thus: qHTS assay for environmental chemicals that activate the Aryl hydrocarbon Receptor (AhR) signaling pathway (AID 651777). Note: % of control where 0% means no effect; nearly all actives have a fitted effect of over 15% in size. As to conditions: 1A2-DRE human hepatoma cells, luciferase, 24 h; activation: stronger effect = higher value. Put shortly:
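Measured luciferase activity, read 30 min after One-Glo addition at room temperature, from human hepatoma cells bearing a dioxin response element–CYP1A2 promoter reporter and exposed to compound for 24 hr at 37 C.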

The target in test [9] is Peroxisome proliferator-activated receptor alpha (Homo sapiens) (UniProt Q07869). Briefly: qHTS assay for small molecule agonists of the peroxisome proliferator-activated receptor alpha (PPARalpha) signaling pathway (AID 651778). Note: % of control where 0% means no effect. As to conditions: PathHunter PPARalpha complementation, chemiluminescence, 6 h; max response: stronger effect = higher value. An outline of the steps:
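Cells plated at 2,000/well and held overnight at 37 C, 5% CO2, then compound added by pin tool for 6 hr; after PathHunter detection reagent and 60 min at room temperature, chemiluminescence from enzyme complementation was read.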

Test [10] can be described thus: qHTS assay for small molecule agonists of the antioxidant response element (ARE) signaling pathway measured by Nrf2-dependant transcriptional activity (AID 720636; active = well fitted curve in the direction sought with a large enough effect in the repeat runs; an effect the other way counts as inactive or inconclusive;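 note: HepG2 cells with an ARE-driven luciferase reporter; % of control where 0% means no effect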). An outline of the steps: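 In HepG2 cells engineered with an Nrf2-responsive luciferase gene, ARE induction was quantified as luminescence after 16 hr compound treatment at 37 C.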
The nature of test [11]: qHTS assay for small molecule agonists of the antioxidant response element (ARE) signaling pathway measured by Nrf2-dependant transcriptional activity - cell viability counter screen (AID 720653; active = well fitted curve in the direction sought with a large enough effect in the repeat runs; an effect the other way counts as inactive or inconclusive; note: % is set by controls: 0 for no effect and ±100 for the full control effect). As to conditions: ARE-bla HepG2 viability, CellTiter-Glo ATP luminescence, 16 h; max response: stronger effect = lower value. An outline of the steps:
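ARE-bla HepG2 cells (2,000/well) rested 5 hrs at 37C/5% CO2, then exposed to compounds in DMSO for 16 hrs. Viability was read in the same wells as intracellular ATP by luminescence, 30 min at room temperature after reagent addition.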

Test [12] can be described thus: qHTS assay for cell viability of HEK293 cells (AID 743288). Note: % is set by controls: 0 for no effect and ±100 for the full control effect; nearly all actives have a fitted effect of over 50% in size. As to conditions: ATP luminescence (CellTiter-Glo), 18 h; max response: stronger effect = lower value. Put shortly:
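Environmental chemicals tested in qHTS format against parental HEK293 cells; 18 h treatment, 37 C; read-out ATP luminescence (CellTiter-Glo), 30 min RT development.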

Test [13] is described as follows: qHTS assay for cell viability of the p53RE-bla HCT-116 cell line (AID 743292). Note: % is set by controls: 0 for no effect and ±100 for the full control effect; nearly all actives have a fitted effect of over 55% in size. An outline of the steps:
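Intracellular ATP of p53RE-bla HCT-116 cells measured by luciferase luminescence following 16 h compound incubation at 37 C; DMSO-only wells served as vehicle controls.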

Test [14] has as its target Peroxisome proliferator-activated receptor delta (Homo sapiens) (UniProt Q03181). The experiment in a line: qHTS assay for small molecule agonists of peroxisome proliferator-activated receptor delta signaling (AID 588534; calls by dose curve;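 note: 0% = DMSO basal wells and 100% = positive control agonist at 10 µM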). An outline of the steps:
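Cell-based beta-lactamase reporter assay run in agonist mode: cells seeded and incubated 5 hrs at 37 C, compounds added and incubated 18 hrs at 37 C. CCF4 dye fluorescence read after 2 hrs at RT; EC50 and efficacy from Hill fits.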

A short description of test [15]: qHTS assay for small molecule antagonists of peroxisome proliferator-activated receptor delta signaling (AID 588535; active = well fitted inhibition curve with a large enough effect in the signal ratio, with a control signal flat, not every such curve was filed as active; the % refers to the signal ratio;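 for max response: cells co-treated with a PPAR-delta agonist as stimulator during compound exposure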). The settings on record: HEK293T PPARd-UAS-bla, beta-lactamase FRET ratio, 18 h; 460 nm channel. An outline of the steps:
(§2)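 GeneBLAzer PPAR-delta-UAS-bla HEK293T cells in medium with 2% charcoal/dextran FBS were preincubated 5 hrs at 37 C, then given compounds, incubated 18 hrs at 37 C, and read by CCF4 beta-lactamase fluorescence; IC50 from Hill fits.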

For test [16], the target named is Peroxisome proliferator-activated receptor delta (Homo sapiens) (UniProt Q03181). The description is as above. An outline of the steps: as §2
Test [17] concerns the target Vitamin D3 receptor (Homo sapiens) (UniProt P11473). The experiment in a line: qHTS assay for small molecule antagonists of vitamin D receptor signaling (AID 588541; calls by dose curve;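 note: receptor activated by calcitriol during compound treatment; series mostly up to about 77 µM; % is set by controls: 0 for no effect and ±100 for the full control effect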). An outline of the steps:
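VDR-UAS-bla HEK293T cells (2000/well, 2% charcoal-stripped FBS) were treated with titrated compounds plus 1-alpha,25-dihydroxyvitamin D3 (50 nM or 3 nM final) for 16 h at 37 C. CCF4 beta-lactamase fluorescence was read; Hill fits gave IC50.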

The target in test [18] is Retinoic acid receptor RXR-alpha (Homo sapiens) (UniProt P19793). The experiment in a line: qHTS assay for small molecule agonists of retinoid X receptor alpha signaling (AID 588544; calls by dose curve;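 note: 0% = DMSO basal wells and 100% = reference agonist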).
In test [19] the target is Thyroid hormone receptor beta (Homo sapiens) (UniProt P10828). Briefly: qHTS assay for small molecule antagonists of thyroid hormone receptor beta signaling (AID 588547; active = well fitted inhibition curve with a large enough effect in the signal ratio, with a control signal flat, not every such curve was filed as active; the % refers to the signal ratio). As to conditions: TR-UAS-bla HEK293, beta-lactamase ratio, antagonist mode, 18 h. Put shortly: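 TR-UAS-bla GripTite HEK293 cells in 2% charcoal/dextran FBS medium were preincubated 4 h at 37 C, given compound (0.59 nM to 92 uM) plus 0.4 nM T3 (final) for 18 h, then CCF4 for 2 h at RT; Hill fit gave IC50.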

Test [20] deals with Nuclear receptor subfamily 1 group I member 2 (Rattus norvegicus) (UniProt Q9R1A7). Briefly: qHTS assay for small molecule activators of the rat pregnane X receptor (rPXR) signaling pathway (AID 651751; call rule not given here; note: 0% is about no effect). As to conditions: rPXR reporter cells, luciferase (One-Glo), 24 h.
Sequence of Nuclear receptor subfamily 1 group I member 2 (Rattus norvegicus) (Q9R1A7 whole entry, looked up): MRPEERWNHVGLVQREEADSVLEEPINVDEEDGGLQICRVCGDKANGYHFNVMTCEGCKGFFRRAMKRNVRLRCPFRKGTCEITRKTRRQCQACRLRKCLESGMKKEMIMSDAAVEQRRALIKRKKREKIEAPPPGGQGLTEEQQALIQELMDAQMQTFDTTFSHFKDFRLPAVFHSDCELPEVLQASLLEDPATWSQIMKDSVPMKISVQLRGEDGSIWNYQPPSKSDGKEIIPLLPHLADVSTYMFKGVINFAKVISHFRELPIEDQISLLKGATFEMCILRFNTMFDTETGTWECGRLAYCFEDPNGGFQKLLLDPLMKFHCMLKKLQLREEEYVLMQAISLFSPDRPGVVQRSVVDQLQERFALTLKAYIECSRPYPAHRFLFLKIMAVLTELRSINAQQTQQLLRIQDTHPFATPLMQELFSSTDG

Sequence of Peroxisome proliferator-activated receptor delta (Homo sapiens) (Q03181 whole entry, looked up): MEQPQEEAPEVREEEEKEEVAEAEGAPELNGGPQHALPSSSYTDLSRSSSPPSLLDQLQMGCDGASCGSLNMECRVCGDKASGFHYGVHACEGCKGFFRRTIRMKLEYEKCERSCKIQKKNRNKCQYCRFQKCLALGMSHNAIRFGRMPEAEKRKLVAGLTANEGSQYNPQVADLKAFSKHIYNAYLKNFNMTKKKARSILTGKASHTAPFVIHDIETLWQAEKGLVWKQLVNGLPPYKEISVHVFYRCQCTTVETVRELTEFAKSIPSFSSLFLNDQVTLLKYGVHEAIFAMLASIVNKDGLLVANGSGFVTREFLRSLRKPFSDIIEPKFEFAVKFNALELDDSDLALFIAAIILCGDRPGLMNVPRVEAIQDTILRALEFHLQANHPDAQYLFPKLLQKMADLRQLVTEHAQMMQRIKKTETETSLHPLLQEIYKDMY
Sequence of Glucocorticoid receptor (Homo sapiens) (P04150 whole entry, looked up): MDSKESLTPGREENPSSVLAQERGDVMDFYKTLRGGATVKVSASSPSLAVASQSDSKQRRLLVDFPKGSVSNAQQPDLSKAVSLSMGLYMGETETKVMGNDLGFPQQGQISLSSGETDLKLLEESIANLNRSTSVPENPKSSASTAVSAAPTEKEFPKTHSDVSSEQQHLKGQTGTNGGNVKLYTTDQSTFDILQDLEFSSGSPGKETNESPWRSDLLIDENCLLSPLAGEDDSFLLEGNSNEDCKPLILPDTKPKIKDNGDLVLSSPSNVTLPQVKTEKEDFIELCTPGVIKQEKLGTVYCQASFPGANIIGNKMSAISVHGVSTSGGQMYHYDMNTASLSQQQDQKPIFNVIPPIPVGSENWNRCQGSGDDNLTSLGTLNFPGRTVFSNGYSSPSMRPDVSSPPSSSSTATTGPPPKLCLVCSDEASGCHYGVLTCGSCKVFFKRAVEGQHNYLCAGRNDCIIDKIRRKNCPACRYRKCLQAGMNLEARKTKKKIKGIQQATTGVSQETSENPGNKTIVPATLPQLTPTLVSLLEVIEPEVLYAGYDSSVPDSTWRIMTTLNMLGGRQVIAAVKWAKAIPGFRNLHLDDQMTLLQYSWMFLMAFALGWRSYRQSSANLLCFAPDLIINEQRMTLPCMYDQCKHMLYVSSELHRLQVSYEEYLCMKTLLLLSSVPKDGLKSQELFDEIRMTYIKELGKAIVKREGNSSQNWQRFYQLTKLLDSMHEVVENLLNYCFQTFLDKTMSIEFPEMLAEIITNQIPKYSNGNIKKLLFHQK
Sequence of Peroxisome proliferator-activated receptor alpha (Homo sapiens) (Q07869 whole entry, looked up): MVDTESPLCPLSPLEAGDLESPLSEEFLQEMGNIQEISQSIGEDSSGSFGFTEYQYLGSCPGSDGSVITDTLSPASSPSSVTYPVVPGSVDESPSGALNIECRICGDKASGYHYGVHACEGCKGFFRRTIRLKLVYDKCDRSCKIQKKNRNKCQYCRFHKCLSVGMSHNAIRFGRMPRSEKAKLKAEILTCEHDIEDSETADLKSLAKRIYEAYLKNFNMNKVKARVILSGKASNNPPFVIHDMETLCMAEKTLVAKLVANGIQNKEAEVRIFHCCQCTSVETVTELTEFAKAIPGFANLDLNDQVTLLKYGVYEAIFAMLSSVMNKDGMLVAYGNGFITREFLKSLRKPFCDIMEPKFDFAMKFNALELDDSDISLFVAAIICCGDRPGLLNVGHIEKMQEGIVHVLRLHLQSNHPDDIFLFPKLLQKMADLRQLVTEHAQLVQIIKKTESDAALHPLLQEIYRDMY
Sequence of Thyroid hormone receptor beta (Homo sapiens) (P10828 whole entry, looked up): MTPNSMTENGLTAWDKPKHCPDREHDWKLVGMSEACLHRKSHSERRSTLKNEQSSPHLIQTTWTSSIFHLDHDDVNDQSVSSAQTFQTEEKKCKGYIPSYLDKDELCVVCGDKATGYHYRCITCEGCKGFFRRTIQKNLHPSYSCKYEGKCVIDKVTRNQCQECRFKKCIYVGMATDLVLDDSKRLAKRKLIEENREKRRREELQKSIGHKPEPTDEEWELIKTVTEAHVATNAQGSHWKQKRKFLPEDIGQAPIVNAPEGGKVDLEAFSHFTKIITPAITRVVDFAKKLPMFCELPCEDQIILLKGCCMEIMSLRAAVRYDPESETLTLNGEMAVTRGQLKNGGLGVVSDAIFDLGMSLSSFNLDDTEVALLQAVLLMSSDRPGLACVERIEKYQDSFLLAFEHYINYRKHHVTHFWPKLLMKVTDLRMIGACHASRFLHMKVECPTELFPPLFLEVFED
Sequence of Estrogen receptor (Homo sapiens) (P03372 whole entry, looked up): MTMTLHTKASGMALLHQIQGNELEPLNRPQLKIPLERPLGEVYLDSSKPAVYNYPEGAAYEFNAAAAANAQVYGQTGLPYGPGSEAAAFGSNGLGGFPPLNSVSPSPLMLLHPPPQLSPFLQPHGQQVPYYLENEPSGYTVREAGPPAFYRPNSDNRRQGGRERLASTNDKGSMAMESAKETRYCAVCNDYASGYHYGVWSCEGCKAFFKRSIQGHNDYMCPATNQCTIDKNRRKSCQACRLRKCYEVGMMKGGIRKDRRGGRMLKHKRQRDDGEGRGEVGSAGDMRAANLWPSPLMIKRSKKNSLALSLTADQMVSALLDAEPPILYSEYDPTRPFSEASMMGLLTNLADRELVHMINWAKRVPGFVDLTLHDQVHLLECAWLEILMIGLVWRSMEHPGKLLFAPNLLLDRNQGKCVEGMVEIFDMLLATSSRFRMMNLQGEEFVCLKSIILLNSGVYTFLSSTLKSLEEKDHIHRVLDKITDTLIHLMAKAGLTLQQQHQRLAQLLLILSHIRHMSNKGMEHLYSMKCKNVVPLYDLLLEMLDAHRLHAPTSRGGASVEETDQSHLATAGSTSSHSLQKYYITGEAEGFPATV
Sequence of Vitamin D3 receptor (Homo sapiens) (P11473 whole entry, looked up): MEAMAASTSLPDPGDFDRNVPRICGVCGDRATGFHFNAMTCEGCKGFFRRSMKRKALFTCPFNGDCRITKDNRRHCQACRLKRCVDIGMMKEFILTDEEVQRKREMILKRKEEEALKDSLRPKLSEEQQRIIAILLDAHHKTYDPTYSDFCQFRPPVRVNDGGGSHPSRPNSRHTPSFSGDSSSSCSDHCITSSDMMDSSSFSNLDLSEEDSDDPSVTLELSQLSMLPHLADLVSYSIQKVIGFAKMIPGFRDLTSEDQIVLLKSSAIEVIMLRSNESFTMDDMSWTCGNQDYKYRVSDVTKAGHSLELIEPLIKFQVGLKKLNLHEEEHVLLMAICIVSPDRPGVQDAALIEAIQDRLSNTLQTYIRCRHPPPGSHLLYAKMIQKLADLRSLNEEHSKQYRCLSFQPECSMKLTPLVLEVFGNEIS
Sequence of Retinoic acid receptor RXR-alpha (Homo sapiens) (P19793 whole entry, looked up): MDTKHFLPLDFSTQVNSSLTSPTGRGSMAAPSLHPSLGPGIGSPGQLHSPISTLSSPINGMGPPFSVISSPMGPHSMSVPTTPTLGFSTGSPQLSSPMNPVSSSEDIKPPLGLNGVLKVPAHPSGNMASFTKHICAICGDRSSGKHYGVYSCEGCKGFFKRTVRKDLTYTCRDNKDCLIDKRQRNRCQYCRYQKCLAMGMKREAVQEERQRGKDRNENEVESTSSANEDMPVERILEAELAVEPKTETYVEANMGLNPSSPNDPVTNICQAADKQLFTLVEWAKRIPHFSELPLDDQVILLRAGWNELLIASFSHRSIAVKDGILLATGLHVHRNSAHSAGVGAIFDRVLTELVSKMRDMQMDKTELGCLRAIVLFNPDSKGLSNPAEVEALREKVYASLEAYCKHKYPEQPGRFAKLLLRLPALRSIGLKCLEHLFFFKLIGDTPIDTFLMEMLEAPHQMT

Take `N#CC(CCc1ccc(Cl)cc1)(Cn1cncn1)c1ccccc1` (centres undefined): the Potency entry in [1], in test [2], in test [3], in [10] and in test [13] was “inactive” throughout. The max response is 6.94% in [4]; -64.1% (inactive) in [5]; -0.149% (inactive) in test [9]; -21.6% (inactive) in test [11]; -24.7% (inactive) in [12]. Further, the activation was 0.949% (inactive) in test [6], 2.24% (inactive) in test [7] and 3.22% (inactive) in test [8].

In the case of `N#CCNC(=O)c1cnccc1C(F)(F)F`, the Potency result in test [2], in [16], in test [17], in test [18], in test [3] and in test [10] was “inactive” each time. Also, the Potency result in test [13] is “inactive”. Also, the compound was called inactive in test [14]. For the same compound, the max response in test [15] is -20.3%; in test [4], -6.46%; in [5] it was -7.71% (inactive); in test [9], -0.401% (inactive); in test [11] it was -0.0757% (inactive); in test [12], -6.61% (inactive). Further, the max response in test [20] was 3.48% (inactive). The activity change % (negative = inhibition) in [19] was 15.2% (inactive). In addition, the values for the activation in test [6] and in test [8] were -2.69% (inactive) and 1.26% (inactive), respectively.

With `C=CCOC(=O)C(C)(C)OC(=O)c1cc(-n2c(=O)cc(C(F)(F)F)n(C)c2=O)ccc1Cl`, the Potency entry in test [1], in [2], in [16], in [18], in test [3] and in test [10] was “inactive” each time. The compound was called inactive in test [14]. The max response in test [15] was 15.1%; in test [4], -18.1%; in [5], 23.7% (inactive); in [9] it was 2.63% (inactive); in [11], -16.6% (inactive); in test [12] it was -6.91% (inactive). The activity change % (negative = inhibition) in [19] is -9.78% (inactive). Further, the activation is 4.39% (inactive) in test [6] and 1.35% (inactive) in test [8].

As to `COc1ccc(/C(=C/C(=O)N2CCOCC2)c2ccc(Cl)cc2)cc1OC`, the Potency entry in [2], in test [17], in test [18], in test [3], in test [10] and in test [13] was “inactive” in each case. For the same compound, the max response is 24.3% in test [4]; 0.316% (inactive) in test [9]; -2.69% (inactive) in [11]; -14.1% (inactive) in [12]; 8.84% (inactive) in [20]. In addition, the activation in test [6] is -3.46% (inactive); in [7], -1.84% (inactive); in test [8] it was -0.517% (inactive).

Take `CN/C(=N\[N+](=O)[O-])NCc1cnc(Cl)s1`: the Potency entry in test [1], in test [17], in test [18], in test [3], in test [10] and in [13] was “inactive” throughout. Moreover, the max response in [4] is -9.8%; in test [5], -1.36% (inactive); in test [9], -0.992% (inactive); in test [11], 0.65% (inactive); in [12], -4.28% (inactive); in test [20], 6.52% (inactive). In test [19], the activity change % (negative = inhibition) was -15.1% (inactive). Also, the activation in test [8] is 1.58% (inactive).

Consider `CCOP(=S)(OCC)SC(CCl)N1C(=O)c2ccccc2C1=O` (centres undefined), for which the call in test [14] was inactive. Besides, the max response in test [15] was 51.4%; in test [4] it was 3.14%; in [5] it was 7.55% (inactive); in [9], -0.704% (inactive); in [11], -13.6% (inactive). The Potency entry in test [16], in [17], in test [3] and in [13] was “inactive” throughout. In test [19], the activity change % (negative = inhibition) is 7.21% (inactive). For the same compound, the activation was -5.87% (inactive) in test [6], -1.92% (inactive) in test [7] and 0.999% (inactive) in test [8].
